# Experiments:
# Experiment in all cases: DAPPL (digital affinity profiling via proximity ligation, sequencing); 10 mM Tris-HCl pH 7.5, 50 mM NaCl, 1 mM DTT, 4% glycerol, room temperature, 30 min; GST-TFs on glutathione beads, 16-mer random dsDNA library, 0.1% formaldehyde crosslink after washing; high values mean tight binding
# [1] = biological target: T1, FLI1 (Homo sapiens, UniProt Q01543 1-452); settings: protein: recombinant; tags: N-terminal GST; dsDNA, one strand shown
# T1 sequence: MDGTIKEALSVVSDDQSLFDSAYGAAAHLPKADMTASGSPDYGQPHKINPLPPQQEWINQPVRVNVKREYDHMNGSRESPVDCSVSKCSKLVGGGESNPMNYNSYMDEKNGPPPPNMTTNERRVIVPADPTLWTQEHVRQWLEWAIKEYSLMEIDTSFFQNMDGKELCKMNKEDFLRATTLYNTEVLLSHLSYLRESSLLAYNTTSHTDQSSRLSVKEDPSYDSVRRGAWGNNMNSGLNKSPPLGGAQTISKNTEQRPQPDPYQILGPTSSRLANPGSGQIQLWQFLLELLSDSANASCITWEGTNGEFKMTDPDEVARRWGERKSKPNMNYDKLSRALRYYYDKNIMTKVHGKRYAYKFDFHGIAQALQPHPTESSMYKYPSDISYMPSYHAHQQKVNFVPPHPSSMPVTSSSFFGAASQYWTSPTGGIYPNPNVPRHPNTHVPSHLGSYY
# Procedure, shortened: (§1)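 Each value of binding signal is a hexamer's read frequency for a factor divided by the same hexamer's frequency in the tag-only sample. Barcoded, bead-captured GST fusions of human transcription factors made in yeast were pooled with that sample and incubated with 200 nmole of a random double-stranded 16-mer DNA library in Tris/NaCl/DTT/glycerol buffer at room temperature for 30 min. Washing, 0.1% formaldehyde crosslinking, proximity ligation, PCR and Illumina NextSeq500 sequencing followed.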
# [2] = biological target: T2, ELK1 (Homo sapiens, UniProt P19419 1-428); settings: protein: recombinant; tags: N-terminal GST; dsDNA, one strand shown
# T2 sequence: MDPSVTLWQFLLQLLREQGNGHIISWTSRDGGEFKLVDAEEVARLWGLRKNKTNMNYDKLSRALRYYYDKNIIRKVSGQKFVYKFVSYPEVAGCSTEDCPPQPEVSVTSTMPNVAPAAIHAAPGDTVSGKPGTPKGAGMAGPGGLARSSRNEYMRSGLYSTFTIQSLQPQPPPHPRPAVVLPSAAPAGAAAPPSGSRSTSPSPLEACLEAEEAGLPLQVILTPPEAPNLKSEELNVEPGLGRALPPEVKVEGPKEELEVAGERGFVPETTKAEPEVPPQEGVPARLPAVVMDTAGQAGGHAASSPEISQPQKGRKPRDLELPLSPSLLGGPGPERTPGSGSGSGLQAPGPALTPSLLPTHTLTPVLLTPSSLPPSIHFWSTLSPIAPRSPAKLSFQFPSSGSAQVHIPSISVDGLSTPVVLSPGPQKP
# Procedure, shortened: as §1
# [3] = biological target: T3, GABPA (Homo sapiens, UniProt Q06546 1-454); settings: protein: recombinant; tags: N-terminal GST; dsDNA, one strand shown
# T3 sequence: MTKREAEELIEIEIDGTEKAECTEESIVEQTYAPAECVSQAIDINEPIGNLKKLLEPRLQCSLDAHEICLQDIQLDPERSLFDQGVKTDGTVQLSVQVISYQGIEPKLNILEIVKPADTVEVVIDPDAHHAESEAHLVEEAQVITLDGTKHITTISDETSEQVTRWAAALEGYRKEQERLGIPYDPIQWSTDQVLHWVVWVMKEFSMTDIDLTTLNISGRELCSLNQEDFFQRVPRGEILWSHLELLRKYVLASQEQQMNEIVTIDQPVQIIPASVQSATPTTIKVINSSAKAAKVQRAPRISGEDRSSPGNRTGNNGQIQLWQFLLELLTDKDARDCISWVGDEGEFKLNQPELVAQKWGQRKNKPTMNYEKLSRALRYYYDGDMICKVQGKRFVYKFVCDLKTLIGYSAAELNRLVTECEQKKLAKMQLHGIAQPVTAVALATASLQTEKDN
# Procedure, shortened: as §1
# [4] = biological target: T4, ERG (Homo sapiens, UniProt P11308 1-479); settings: protein: recombinant; tags: N-terminal GST; dsDNA, one strand shown
# T4 sequence: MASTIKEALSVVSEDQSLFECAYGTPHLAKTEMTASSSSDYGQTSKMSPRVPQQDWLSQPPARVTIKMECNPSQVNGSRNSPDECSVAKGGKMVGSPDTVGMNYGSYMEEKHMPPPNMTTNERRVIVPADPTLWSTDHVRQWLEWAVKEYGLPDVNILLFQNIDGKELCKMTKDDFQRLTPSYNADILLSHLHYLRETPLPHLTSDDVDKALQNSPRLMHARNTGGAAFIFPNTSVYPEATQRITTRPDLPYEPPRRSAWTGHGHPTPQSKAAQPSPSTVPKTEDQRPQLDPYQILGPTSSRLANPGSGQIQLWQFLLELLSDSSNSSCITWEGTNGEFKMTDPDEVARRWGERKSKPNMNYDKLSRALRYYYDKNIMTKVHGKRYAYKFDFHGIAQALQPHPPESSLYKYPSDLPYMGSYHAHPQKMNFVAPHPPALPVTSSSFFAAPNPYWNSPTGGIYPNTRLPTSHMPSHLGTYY
# Procedure, shortened: as §1
# [5] = biological target: ELF1 (Homo sapiens, UniProt P32519 1-619); settings: protein: recombinant; tags: N-terminal GST; dsDNA, one strand shown
# Procedure, shortened: as §1
# [6] = biological target: T5, EHF (Homo sapiens, UniProt Q9NZC4 1-300); settings: protein: recombinant; tags: N-terminal GST; dsDNA, one strand shown
# T5 sequence: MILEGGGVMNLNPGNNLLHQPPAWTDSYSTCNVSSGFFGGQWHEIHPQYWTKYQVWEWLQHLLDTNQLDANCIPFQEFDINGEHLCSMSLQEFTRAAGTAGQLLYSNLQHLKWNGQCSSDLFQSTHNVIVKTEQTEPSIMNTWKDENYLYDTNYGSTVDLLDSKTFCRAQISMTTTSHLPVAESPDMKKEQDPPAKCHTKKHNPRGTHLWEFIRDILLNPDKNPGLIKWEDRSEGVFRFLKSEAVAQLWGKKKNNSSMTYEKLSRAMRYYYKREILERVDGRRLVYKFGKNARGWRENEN
# Procedure, shortened: as §1
# [7] = biological target: SPI1 (Homo sapiens, UniProt P17947 1-270); settings: protein: recombinant; tags: N-terminal GST; dsDNA, one strand shown
# Procedure, shortened: as §1
# [8] = biological target: SPIB (Homo sapiens, UniProt Q01892 1-262); settings: protein: recombinant; tags: N-terminal GST; dsDNA, one strand shown
# Procedure, shortened: as §1
# [9] = biological target: T6, ELK3 (Homo sapiens, UniProt P41970 1-407); settings: protein: recombinant; tags: N-terminal GST; dsDNA, one strand shown
# T6 sequence: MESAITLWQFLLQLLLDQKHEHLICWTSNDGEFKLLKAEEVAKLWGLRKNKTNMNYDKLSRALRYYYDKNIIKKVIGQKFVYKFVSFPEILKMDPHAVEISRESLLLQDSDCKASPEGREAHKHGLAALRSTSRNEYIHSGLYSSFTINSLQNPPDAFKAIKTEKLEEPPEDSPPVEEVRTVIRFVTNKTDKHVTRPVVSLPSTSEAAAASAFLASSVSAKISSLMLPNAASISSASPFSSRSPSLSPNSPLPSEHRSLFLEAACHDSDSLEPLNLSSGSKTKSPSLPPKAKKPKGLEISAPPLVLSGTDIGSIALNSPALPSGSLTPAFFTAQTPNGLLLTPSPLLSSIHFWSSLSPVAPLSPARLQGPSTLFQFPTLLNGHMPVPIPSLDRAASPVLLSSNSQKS
# Procedure, shortened: as §1
# [10] = biological target: T7, FEV (Homo sapiens, UniProt Q99581 1-238); settings: protein: recombinant; tags: N-terminal GST; dsDNA, one strand shown
# T7 sequence: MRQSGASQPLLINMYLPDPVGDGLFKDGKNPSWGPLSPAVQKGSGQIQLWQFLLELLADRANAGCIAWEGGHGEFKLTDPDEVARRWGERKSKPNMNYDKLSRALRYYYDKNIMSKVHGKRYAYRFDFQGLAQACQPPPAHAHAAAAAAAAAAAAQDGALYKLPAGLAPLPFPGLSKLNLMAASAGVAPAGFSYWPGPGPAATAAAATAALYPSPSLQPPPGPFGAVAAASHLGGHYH
# Procedure, shortened: as §1
# [11] = biological target: ETV5 (Homo sapiens, UniProt P41161 1-510); settings: protein: recombinant; tags: N-terminal GST; dsDNA, one strand shown
# Procedure, shortened: as §1
# [12] = biological target: HSF1 (Homo sapiens, UniProt Q00613 1-529); settings: protein: recombinant; tags: N-terminal GST; chain copies: 3; dsDNA, one strand shown
# Procedure, shortened: as §1
# [13] = biological target: T8, SPIC (Homo sapiens, UniProt Q8N5J4 1-248); settings: protein: recombinant; tags: N-terminal GST; dsDNA, one strand shown
# T8 sequence: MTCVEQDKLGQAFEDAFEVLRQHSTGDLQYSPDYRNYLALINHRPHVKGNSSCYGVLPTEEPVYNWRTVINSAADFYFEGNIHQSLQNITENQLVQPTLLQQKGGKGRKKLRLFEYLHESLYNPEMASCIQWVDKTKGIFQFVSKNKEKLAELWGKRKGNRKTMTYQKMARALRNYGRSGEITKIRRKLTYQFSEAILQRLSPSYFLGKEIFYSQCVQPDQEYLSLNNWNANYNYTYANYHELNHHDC
# Procedure, shortened: as §1
# [14] = biological target: ELF4 (Homo sapiens, UniProt Q99607 1-663); settings: protein: recombinant; tags: N-terminal GST; dsDNA, one strand shown
# Procedure, shortened: as §1
# [15] = biological target: T9, ELK4 (Homo sapiens, UniProt P28324-2 1-405); settings: protein: recombinant; tags: N-terminal GST; dsDNA, one strand shown
# T9 sequence: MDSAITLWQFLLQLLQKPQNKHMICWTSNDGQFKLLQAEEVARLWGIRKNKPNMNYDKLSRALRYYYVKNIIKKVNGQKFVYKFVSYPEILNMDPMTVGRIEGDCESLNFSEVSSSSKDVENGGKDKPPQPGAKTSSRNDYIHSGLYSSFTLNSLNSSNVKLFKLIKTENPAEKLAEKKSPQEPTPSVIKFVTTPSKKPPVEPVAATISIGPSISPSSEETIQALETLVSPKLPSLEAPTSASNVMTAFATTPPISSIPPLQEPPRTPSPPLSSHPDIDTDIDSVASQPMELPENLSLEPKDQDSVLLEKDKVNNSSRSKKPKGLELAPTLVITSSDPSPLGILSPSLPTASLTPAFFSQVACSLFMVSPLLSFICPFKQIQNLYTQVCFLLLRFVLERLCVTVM
# Procedure, shortened: as §1
# [16] = biological target: T10, ETV2 (Homo sapiens, UniProt O00321 1-342); settings: protein: recombinant; tags: N-terminal GST; dsDNA, one strand shown
# T10 sequence: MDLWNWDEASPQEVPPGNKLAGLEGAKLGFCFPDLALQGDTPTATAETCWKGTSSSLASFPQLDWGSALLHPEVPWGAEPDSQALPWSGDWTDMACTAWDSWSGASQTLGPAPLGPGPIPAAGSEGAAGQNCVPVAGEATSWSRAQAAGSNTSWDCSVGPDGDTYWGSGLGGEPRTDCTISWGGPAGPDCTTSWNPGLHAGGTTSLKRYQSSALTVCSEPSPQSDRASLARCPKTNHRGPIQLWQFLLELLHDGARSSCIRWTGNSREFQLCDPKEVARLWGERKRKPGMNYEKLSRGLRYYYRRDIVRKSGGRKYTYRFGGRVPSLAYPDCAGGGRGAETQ
# Procedure, shortened: as §1
# [17] = biological target: T11, ELF3 (Homo sapiens, UniProt P78545 1-371); settings: protein: recombinant; tags: N-terminal GST; dsDNA, one strand shown
# T11 sequence: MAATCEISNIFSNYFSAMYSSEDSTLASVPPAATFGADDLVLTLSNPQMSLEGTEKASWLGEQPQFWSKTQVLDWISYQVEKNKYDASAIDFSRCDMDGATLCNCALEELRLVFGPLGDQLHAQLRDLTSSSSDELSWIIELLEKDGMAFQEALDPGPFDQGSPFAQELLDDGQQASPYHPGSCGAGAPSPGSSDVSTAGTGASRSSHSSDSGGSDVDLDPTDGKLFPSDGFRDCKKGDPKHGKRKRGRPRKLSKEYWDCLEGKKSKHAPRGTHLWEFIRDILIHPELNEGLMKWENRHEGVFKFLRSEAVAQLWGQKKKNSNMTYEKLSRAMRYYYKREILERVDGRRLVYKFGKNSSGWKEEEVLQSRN
# Procedure, shortened: as §1
# [18] = biological target: CRX (Homo sapiens, UniProt O43186 1-299); settings: protein: recombinant; tags: N-terminal GST; dsDNA, one strand shown
# Procedure, shortened: as §1
# [19] = biological target: ETV1 (Homo sapiens, UniProt P50549 1-477); settings: protein: recombinant; tags: N-terminal GST; dsDNA, one strand shown
# Procedure, shortened: as §1
# Sequence of ELF4 (Q99607 whole entry): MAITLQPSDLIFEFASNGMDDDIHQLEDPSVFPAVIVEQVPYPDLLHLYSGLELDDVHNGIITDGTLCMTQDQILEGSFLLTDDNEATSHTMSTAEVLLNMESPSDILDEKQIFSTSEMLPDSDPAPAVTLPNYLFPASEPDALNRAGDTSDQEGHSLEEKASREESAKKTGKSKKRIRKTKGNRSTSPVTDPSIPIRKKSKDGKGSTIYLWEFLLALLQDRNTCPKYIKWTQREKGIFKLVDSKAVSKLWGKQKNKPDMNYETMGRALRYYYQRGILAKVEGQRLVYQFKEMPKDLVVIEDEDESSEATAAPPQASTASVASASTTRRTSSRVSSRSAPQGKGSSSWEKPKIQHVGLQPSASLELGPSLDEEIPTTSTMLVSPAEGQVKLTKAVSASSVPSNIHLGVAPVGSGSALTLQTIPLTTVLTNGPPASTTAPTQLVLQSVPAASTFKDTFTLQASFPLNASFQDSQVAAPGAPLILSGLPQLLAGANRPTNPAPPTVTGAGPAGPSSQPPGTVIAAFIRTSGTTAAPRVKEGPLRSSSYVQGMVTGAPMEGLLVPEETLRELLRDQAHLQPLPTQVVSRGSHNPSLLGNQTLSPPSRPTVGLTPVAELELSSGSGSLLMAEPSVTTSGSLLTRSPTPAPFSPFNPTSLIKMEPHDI
# Sequence of HSF1 (Q00613 whole entry): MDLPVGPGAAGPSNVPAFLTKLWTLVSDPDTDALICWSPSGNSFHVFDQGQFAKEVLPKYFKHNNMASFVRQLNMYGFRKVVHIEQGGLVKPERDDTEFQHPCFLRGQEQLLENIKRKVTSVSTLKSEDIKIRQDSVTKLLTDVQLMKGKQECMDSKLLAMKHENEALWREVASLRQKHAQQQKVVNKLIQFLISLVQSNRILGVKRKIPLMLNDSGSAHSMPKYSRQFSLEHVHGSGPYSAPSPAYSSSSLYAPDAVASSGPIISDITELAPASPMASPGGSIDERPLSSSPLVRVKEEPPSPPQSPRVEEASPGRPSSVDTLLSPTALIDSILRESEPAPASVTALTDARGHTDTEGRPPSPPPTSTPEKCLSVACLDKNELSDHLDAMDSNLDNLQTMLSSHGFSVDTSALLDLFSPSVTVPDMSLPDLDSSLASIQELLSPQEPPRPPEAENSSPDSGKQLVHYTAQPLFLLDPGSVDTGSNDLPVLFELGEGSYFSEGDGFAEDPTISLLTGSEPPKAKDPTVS
# Sequence of CRX (O43186 whole entry): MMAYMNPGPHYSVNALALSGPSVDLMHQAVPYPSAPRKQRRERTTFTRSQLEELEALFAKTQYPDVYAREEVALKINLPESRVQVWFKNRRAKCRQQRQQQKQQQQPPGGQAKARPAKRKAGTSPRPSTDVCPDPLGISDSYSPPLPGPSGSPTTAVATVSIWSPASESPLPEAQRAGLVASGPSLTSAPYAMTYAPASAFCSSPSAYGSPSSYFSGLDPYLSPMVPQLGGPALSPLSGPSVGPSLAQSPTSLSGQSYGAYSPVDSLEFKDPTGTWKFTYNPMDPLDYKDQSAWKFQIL
# Sequence of ETV1 (P50549 whole entry): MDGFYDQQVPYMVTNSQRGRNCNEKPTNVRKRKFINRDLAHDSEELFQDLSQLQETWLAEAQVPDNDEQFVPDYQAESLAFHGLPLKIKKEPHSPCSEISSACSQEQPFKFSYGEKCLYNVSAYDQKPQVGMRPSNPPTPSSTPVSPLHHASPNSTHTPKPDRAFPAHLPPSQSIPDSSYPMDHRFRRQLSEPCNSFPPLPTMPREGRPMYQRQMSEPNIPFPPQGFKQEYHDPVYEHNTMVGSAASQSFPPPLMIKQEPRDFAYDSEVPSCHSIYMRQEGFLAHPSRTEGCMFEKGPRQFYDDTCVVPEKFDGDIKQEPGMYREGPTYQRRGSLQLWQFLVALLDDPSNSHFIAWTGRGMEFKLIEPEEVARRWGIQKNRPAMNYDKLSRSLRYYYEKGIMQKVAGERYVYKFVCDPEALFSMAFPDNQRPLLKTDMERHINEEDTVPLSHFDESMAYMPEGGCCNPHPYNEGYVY
# Sequence of ELF1 (P32519 whole entry): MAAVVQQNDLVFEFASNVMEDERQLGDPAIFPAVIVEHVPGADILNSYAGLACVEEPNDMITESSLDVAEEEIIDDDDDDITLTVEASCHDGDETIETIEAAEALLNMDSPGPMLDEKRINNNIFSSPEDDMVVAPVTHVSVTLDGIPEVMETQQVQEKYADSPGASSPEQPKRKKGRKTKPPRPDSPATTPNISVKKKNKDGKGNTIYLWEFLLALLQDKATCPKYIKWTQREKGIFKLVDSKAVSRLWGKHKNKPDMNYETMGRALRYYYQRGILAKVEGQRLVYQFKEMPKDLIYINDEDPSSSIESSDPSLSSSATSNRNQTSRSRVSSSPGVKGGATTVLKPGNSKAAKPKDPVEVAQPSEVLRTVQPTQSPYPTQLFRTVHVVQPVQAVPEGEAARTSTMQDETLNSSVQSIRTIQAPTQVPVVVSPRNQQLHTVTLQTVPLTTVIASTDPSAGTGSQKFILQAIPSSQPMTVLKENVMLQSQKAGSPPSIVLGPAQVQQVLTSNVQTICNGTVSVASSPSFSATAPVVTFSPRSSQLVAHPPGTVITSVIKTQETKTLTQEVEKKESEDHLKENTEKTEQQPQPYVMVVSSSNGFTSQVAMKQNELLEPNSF
# Sequence of SPIB (Q01892 whole entry): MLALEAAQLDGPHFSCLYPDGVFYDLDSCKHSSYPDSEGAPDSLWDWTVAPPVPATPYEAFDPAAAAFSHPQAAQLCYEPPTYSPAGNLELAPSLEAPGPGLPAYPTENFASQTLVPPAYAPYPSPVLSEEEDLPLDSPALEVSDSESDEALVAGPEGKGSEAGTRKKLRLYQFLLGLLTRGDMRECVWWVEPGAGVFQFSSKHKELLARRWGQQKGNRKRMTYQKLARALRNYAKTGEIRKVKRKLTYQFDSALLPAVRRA
# Sequence of ETV5 (P41161 whole entry): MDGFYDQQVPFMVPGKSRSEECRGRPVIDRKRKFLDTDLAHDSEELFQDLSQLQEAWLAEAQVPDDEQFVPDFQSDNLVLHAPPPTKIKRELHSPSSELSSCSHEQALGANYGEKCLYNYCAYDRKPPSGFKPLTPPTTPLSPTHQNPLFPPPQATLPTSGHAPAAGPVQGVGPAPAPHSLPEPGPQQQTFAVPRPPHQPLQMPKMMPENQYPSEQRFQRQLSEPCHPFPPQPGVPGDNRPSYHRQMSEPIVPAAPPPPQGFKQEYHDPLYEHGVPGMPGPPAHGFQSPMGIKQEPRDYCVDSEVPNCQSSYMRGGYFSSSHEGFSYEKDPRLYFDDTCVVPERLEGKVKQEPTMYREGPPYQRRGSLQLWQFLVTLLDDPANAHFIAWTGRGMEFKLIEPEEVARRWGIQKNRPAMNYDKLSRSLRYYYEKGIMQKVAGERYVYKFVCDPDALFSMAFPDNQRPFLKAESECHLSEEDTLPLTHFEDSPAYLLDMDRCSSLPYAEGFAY
sequence,measurement,setting,value
TCCTGA,binding signal,[1],"1.43 fold enrichment (6-mer frequency, TF over GST control)"
same,binding signal,[2],"1.45 fold enrichment (6-mer frequency, TF over GST control)"
same,binding signal,[3],"1.47 fold enrichment (6-mer frequency, TF over GST control)"
same,binding signal,[4],"1.5 fold enrichment (6-mer frequency, TF over GST control)"
same,binding signal,[5],"1.41 fold enrichment (6-mer frequency, TF over GST control)"
same,binding signal,[6],"1.45 fold enrichment (6-mer frequency, TF over GST control)"
same,binding signal,[7],"1.47 fold enrichment (6-mer frequency, TF over GST control)"
same,binding signal,[8],"1.46 fold enrichment (6-mer frequency, TF over GST control)"
same,binding signal,[9],"1.54 fold enrichment (6-mer frequency, TF over GST control)"
same,binding signal,[10],"1.31 fold enrichment (6-mer frequency, TF over GST control)"
same,binding signal,[11],"1.53 fold enrichment (6-mer frequency, TF over GST control)"
same,binding signal,[12],"1.57 fold enrichment (6-mer frequency, TF over GST control)"
same,binding signal,[13],"1.32 fold enrichment (6-mer frequency, TF over GST control)"
same,binding signal,[14],"1.39 fold enrichment (6-mer frequency, TF over GST control)"
same,binding signal,[15],"1.29 fold enrichment (6-mer frequency, TF over GST control)"
same,binding signal,[16],"1.66 fold enrichment (6-mer frequency, TF over GST control)"
same,binding signal,[17],"1.39 fold enrichment (6-mer frequency, TF over GST control)"
same,binding signal,[18],"1.25 fold enrichment (6-mer frequency, TF over GST control)"
same,binding signal,[19],"1.49 fold enrichment (6-mer frequency, TF over GST control)"
